Data published in PubChem BioAssay AID1508622 (National Center for Advancing Translational Sciences (NCATS), 2021).
The source made the active and inactive calls. Entries that show only a call come without a potency. Calls come from the whole dose curve; as a rule, active = well fitted activation curve with a large enough effect; inconclusive = small, poorly fitted or top-dose-only effect; inactive = no such curve, though single readings can be large or run the other way.

Assay: Confirmatory qHTS for Identification of Small Molecule Activators of Huntingtin-Antisense Promoter Activity
Settings: HEK293 HTT-AS promoter firefly luciferase reporter, 24 h; series mostly up to 57.5 µM
Procedure, shortened: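 HEK293 luciferase reporter cells, 2,500/well, cultured 24 h, then exposed to compounds at up to 57.5 uM final for 24 h at 37C. Firefly luciferase luminescence read; normalized to vehicle (0%) and zero RLU (-100%).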
Potency is the fitted concentration of half-maximal effect.

Compound	Potency
Cn1c(=O)n(C)c2cc(NS(=O)(=O)c3ccccc3)c(NCc3ccccc3)cc21	inactive
COc1cccc(NC(=O)/C(C#N)=C\c2cn(Cc3ccc(C)cc3)c3ccccc23)c1	inactive
CCn1c(CN2CCCCC2)nc2cc(NC(=O)c3ccc([N+](=O)[O-])cc3)ccc21	inactive
CCCCN(C)C(=O)C1CCC(CNS(=O)(=O)c2ccc(Cl)cc2)CC1 (centres undefined)	inactive
CCOC(=O)C1CCCN(C(=O)Cn2ncc3c(C)n(Cc4ccc(F)cc4)c(C)c3c2=O)C1 (centres undefined)	inactive
CCOc1ccccc1C(=O)Nc1ccc(-n2nncc2-c2ccccc2)cc1	inactive
CCOc1ccc(CCNC(=O)c2cc3n(n2)CCCN(Cc2ccc(C)cc2)C3=O)cc1OCC	inactive
CCOc1cc(CNCCSc2nnnn2-c2ccccc2)cc(Cl)c1OC	inactive
CCc1cccc(NS(=O)(=O)c2ccc3c(c2)CC(C)N3C(=O)C2CC2)c1 (centres undefined)	inactive
CC(C)(C)OC(=O)N1CCC(c2c(C(=O)N3CCC(c4ccccc4)C3)cnn2-c2ccc(Cl)cc2)CC1 (centres undefined)	inactive
CCOc1ccc(C(NC(=O)c2cc(OC)c(OC)c(OC)c2)c2cc(Cl)c3cccnc3c2O)cc1 (centres undefined)	inactive
COc1ccc(Cn2c(SCc3ccc(C(=O)NC4CCCC4)cc3)nc3ccncc32)cc1	inactive
CCN(CC)CCOc1ccc(C(=C(Cl)c2ccccc2)c2ccccc2)cc1	inactive
Cc1ccccc1-c1noc(CSc2nc3ccccc3[nH]2)n1	inactive
Cc1ccccc1Nc1sc(C(=O)c2ccc(F)cc2)c(N)c1C(=O)NCCc1ccccc1	inactive
CCOc1ccc(CCNc2ncnc3onc(C)c23)cc1OCC	inactive
O=C(c1ccc2c(c1)CCN2S(=O)(=O)c1ccc(Cl)cc1)N1CCN(c2ccccc2F)CC1	inactive
CCOc1ccccc1C(=O)Nc1ccc2nc3c(c(Nc4ccc(OC)c(OC)c4)c2c1)CCCC3	inactive
CCS(=O)(=O)c1ncc(Cl)c(C(=O)NCc2ccc(OC)cc2)n1	inactive
CC1CCN(C(=O)CN2c3ccc(Br)cc3-c3ccccc3S2(=O)=O)CC1	2690 nM (active)

Compound	Potency
CCOc1ccc(S(=O)(=O)NCCc2sc3nc(-c4ccc(F)cc4)nn3c2C)cc1	inactive
Cc1cc(Cl)ccc1OCC(=O)N1CCC(c2nc3ccccc3s2)CC1	inactive
CSc1ccc(/C=C/c2nc3ccccc3n2S(=O)(=O)c2ccc(F)c(C)c2)cc1	135 nM (active)
Cc1cccc(NC(=O)c2ccc(F)c(S(=O)(=O)N(C)C3CCCCC3)c2)c1	inactive
O=C(CCNS(=O)(=O)c1ccc2c(c1)CCN2C(=O)C1CC1)N1CCN(c2ccc(F)cc2)CC1	inactive
COC(=O)c1c(C)oc2ccc(N(C(=O)c3ccncc3)S(=O)(=O)c3cc(C)ccc3C)cc12	inactive
O=C(NCC(c1ccc2c(c1)OCO2)N1CCN(c2ccccc2)CC1)c1ccc(F)c(F)c1 (centres undefined)	inactive
O=C(CCc1cn(Cc2ccc(F)cc2)c2ccccc12)NC1CCCCC1	inactive
CCCCN1CC(c2nc3ccccc3n2CCCCOc2ccc(C)c(C)c2)CC1=O (centres undefined)	inactive
Cc1ccc(-n2ncc3c(N(CCO)Cc4ccccc4)ncnc32)cc1	1070 nM (active)
CC(C)[C@H](CO)Nc1nc(Nc2ccc(C(=O)O)c(Cl)c2)c2ncn(C(C)C)c2n1	inactive
COc1ccc(Nc2sc(C(=O)c3ccccc3)c(N)c2C(=O)Nc2cc(C)ccc2C)c(OC)c1	inactive
CCOc1ccc(-n2ccnc2SCC(=O)Nc2ccc3c(c2)OCO3)cc1	inactive
CCc1ccc(NC(=O)c2ccc(F)c(S(=O)(=O)N3CCC(C)CC3)c2)cc1	inactive
COc1cc(OC)c(C2C=C(c3ccc(C)cc3)Nc3c(C(=O)Nc4ccccc4)cnn32)cc1OC (centres undefined)	inactive
CCOc1ccc(NC(=O)c2c(Nc3ccccc3C)sc(C(=O)c3ccccc3)c2N)cc1	inactive
N#CC[C@H](C1CCCC1)n1cc(-c2ncnc3[nH]ccc23)cn1	inactive
CC(C)c1ccc(NC(=O)c2ccc(F)c(S(=O)(=O)N3CCc4ccccc43)c2)cc1	inactive
Cc1c(Cl)ccc2sc(N3CCN(C(=O)CCS(=O)(=O)c4ccc(F)cc4)CC3)nc12	inactive
